CFTR F508del cor = correctors of CFTR F508del function in bronchial epithelial cells. CFBE cells, YFP halide quenching; stimulated with forskolin plus potentiator P3; % fluorescence drop versus neutral controls. 0.36% of 350,000 active. AID 720511. activity (quench increase), % at 7.58 µM;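 active = mean added fluorescence quench of at least 8% versus neutral control, with both replicates also reaching 8%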;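 note: cells transiently co-express mutant CFTR-F508del with the halide-sensitive YFP; corrector assay measuring rescue of mutant channel to the surface after 24 h compound exposure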
CendR NRP1 mod = alters CendR peptide binding to human NRP-1; 0.85% of 360,000 active; FAM-RPARPAR peptide binding to NRP-1, fluorescence polarization; O14786; inhibition, % at 25 µM;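 active = inhibition or corrected inhibition above about 18%, plus a signal ratio from 0.5 to 1.5, limit read from the data, passing the limit was not always enough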
SKN-1 block = C. elegans SKN-1 inhibition; C. elegans VP596 Pgst-4::GFP/RFP ratio, acrylamide-induced, 24 h; inhibition, % at 21.8 µM; 0.49% of 360,000 active; AID 624304;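 active = interference check ratio from 0.5 to 1.5 plus GFP to RFP signal ratio inhibition reaching or exceeding a fixed threshold, cut at about 30% in these data, passing the limit was not always enough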
ATG4B inh = inhibitors of human ATG4B cysteine protease; Q9Y4P1; ATG4B cleavage of LC3-PLA2, NBD-HPC fluorescence, 1 h; inhibition, % at 8.33 µM; 0.51% of 340,000 active; AID 504462; in the data active = inhibition above about 40%
MPTP inh = blocks calcium-induced mitochondrial swelling; inhibition, % at 10 µM; 1.4% of 360,000 active; AID 602449; isolated mouse mitochondria, Ca2+ swelling absorbance, 30 min;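 active = inhibition of 50% or more, scaled per plate between neutral and stimulator controls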
MPTP counter = Rhodamine 123 counter-screen of mitochondrial pore hits; shares compounds with MPTP inh; isolated mitochondria, membrane potential, Rhodamine 123 fluorescence; 78% of 5,000 active; inhibition, % at 10 µM; in the data active = inhibition above about 22%
MPTP swell DR = MPTP inhibition, dose response swelling confirmation | shares compounds with MPTP inh | isolated mitochondria swelling, absorbance | IC50, µM | 58% of 780 active; in the data active = IC50 below about 20 µM
MPTP counter DR = active in counter-screen for permeability transition pore inhibitors; shares compounds with MPTP inh; isolated mitochondria counterscreen, fluorescence read-out; IC50, µM; 49% of 780 active; in the data active = IC50 below about 80 µM
Numbers stand for hits; n = inactive; x = no result shown. Rows were chosen to be rich in hits. Some 2.7% of all compounds tested hit in one or more screens of this group.

SMILES	CFTR F508del cor	CendR NRP1 mod	SKN-1 block	ATG4B inh	MPTP inh	MPTP counter	others
C/C(=N\NC(=O)c1c(Cl)c(C)nn1C)c1ccc(NC(=O)c2ccncc2)cc1	x	n	n	n	n	x
O=C(Nc1cccs1)Nc1c(F)c(F)c(F)c(F)c1F	n	n	n	n	96	84
O=C(CN1CCCc2ccccc21)N/N=C/c1c(O)ccc2ccccc12	x	n	n	n	94.8	88.9
O=C1S/C(=C\c2ccc(O)c([N+](=O)[O-])c2)C(=O)N1c1ccccc1Cl	n	n	n	n	59	71
CCOc1ccc(C(=O)Nc2ccc(N3CCN(C)CC3)cc2)cc1Br	x	n	n	n	60	n	MPTP swell DR=18;MPTP counter DR=n
CCOc1ccccc1NC(=O)CSc1nccn1-c1ccccc1	x	n	n	n	n	x
CC(C)CC1C(C#N)=C(N)SC(N)=C1C#N	x	n	n	n	62	78
O=C(Nc1ccc(S(=O)(=O)N2CCN(Cc3ccccc3)CC2)cc1)c1cnccn1	x	n	n	n	73.0	42.3
COc1ccc(CNC(=O)c2c(O)c3cccc4c3n(c2=O)CCC4)cc1OC	x	n	n	n	n	x
CCN(CC)CCOC(=O)c1ccc(NC(=O)CCCN2C(=O)S/C(=C/c3ccc(OC)cc3)C2=S)cc1	x	n	n	n	60.7	n
COc1cc(CNCc2ccncc2)cc(Br)c1OCc1ccccc1F	x	n	n	n	94.1	65.5
Cc1ccc(C(C)(C)C)cc1S(=O)(=O)Nc1nc2ccccc2nc1Cl	n	n	n	n	n	x
O=C(Nc1cccc(Cl)c1)N(CCN1CCOCC1)Cc1ccccc1F	x	n	n	n	79.2	77.3
On1onc2c3cc(-c4ccccc4)nc3ccc21	n	n	n	n	101	65
N#CC1=C(N)SC(N)=C(C#N)C1c1cccc(Oc2ccccc2)c1	n	n	n	n	89	70
CC(C)C#Cc1ccc2c(c1)O[C@H](CN(C)C(=O)Nc1ccccc1)[C@H](C)CN([C@H](C)CO)S2(=O)=O	n	x	x	x	x	x
CCOc1ccc(NC(=O)Nc2cc(C(C)C)ccc2C)cc1	n	n	n	x	n	x
C[C@@H]1CCCCO[C@@H](CN(C)S(C)(=O)=O)[C@@H](C)CN([C@H](C)CO)C(=O)c2cc(NS(=O)(=O)c3cn(C)cn3)ccc2O1	n	x	x	x	x	x
O=C(Nc1ccc([N+](=O)[O-])cc1)Nc1nc(-c2ccc(Cl)s2)cs1	n	n	n	n	91.3	86.5
CC(=O)N1N=C(c2ccc(C(C)(C)C)cc2)OC1(C)C	n	n	n	n	68.8	n	MPTP swell DR=15.7;MPTP counter DR=17.8
CC1=CN2C(=N)/C(=C/c3ccc(C)o3)C(=O)N=C2S1	x	n	n	n	n	x
C[C@H]1CN([C@@H](C)CO)C(=O)c2cc(/C=C/c3ccccc3)cnc2O[C@H]1CN(C)C	n	x	x	x	x	x
O=C(Nc1ccc(Cl)cc1)NC1CCCC1Cc1ccco1 (stereo not given)	x	n	n	n	102.9	88.0
CN1[C@@H]2c3ccc(C4=CCCCC4)c(=O)n3C[C@H]1[C@H](CO)[C@H]2C(=O)N1CCCCC1	n	x	x	x	x	x
Cc1cccc(NC(=O)CN2C(=O)S/C(=C\c3ccc(O)c([N+](=O)[O-])c3)C2=O)c1	n	n	n	n	n	x
SMILES	CFTR F508del cor	CendR NRP1 mod	SKN-1 block	ATG4B inh	MPTP inh	MPTP counter	others
Cc1ccc(S(=O)(=O)NC[C@@H]2CC[C@H]3[C@H](CN3Cc3cc(-c4ccccc4)on3)O2)cc1	n	x	x	x	x	x
CC(C)(C)c1nc(N2CCN(C(=O)c3ccco3)CC2)c2nnn(Cc3ccccc3)c2n1	x	n	n	n	54	69
Cn1nc(-c2ccc(Cl)cc2)cc1NC(=O)Nc1ccccc1	n	n	n	n	70.5	69.2
O=C(C[C@H]1CC[C@@H]2[C@H](COC[C@@H](O)CN2C(=O)Nc2ccc3c(c2)OCO3)O1)N1CCN(c2ccccc2)CC1	n	x	x	x	x	x
CCC(=O)Nc1ccc2c(c1)C(=O)N(C)C[C@@H](OC)[C@@H](C)CN(Cc1ccncc1)[C@H](C)CO2	n	x	x	x	x	x
Cc1ccc(NC(=O)C2CCCN(c3ncnc4c3nc3n4CCCCC3)C2)cc1Cl (stereo not given)	n	n	n	n	n	x
O=C(Nc1nc(-c2cccs2)c(C(=O)C(F)(F)F)s1)c1ccccc1	n	n	n	n	87.8	98.2
N#CC1=C(N)N2C(=C(C#N)C1c1cccc(Br)c1)Nc1ccccc12 (stereo not given)	n	n	n	n	86	55
Fc1ccc2nc(Nc3nc4c(F)cccc4s3)sc2c1	x	n	n	n	95.9	46.4
Cc1ncc(CO)c(/C=N/NC(=O)c2ccc(O)cc2)c1O	x	n	n	n	n	x
Cn1c2c(c(=O)n(C)c1=O)C(C(F)(F)F)(C(F)(F)F)N=C(CCC1CCCCC1)N2	n	n	n	n	93.6	78.8
C[C@@H]1CN([C@H](C)CO)C(=O)c2cc(C#Cc3ccccc3F)cnc2O[C@@H]1CN(C)C(=O)Cc1cccnc1	n	x	x	x	x	x
Cc1c(CCOC(=O)CC23CC4CC(CC(C4)C2)C3)sc[n+]1CC(=O)c1ccccc1	n	n	n	n	n	x
Cc1ccc(CN2CC(=O)N3[C@H](CO)[C@@H](c4ccc(Br)cc4)[C@H]3C2)cc1	n	x	x	x	x	x
Cc1cc(C)cc(NC(=S)Nc2ccc(Cl)c(Cl)c2)c1	n	n	n	n	103	89
COc1ccc(S(=O)(=O)N(C)C[C@@H]2Oc3ccc(NC(=O)Nc4ccc(F)cc4)cc3C(=O)N([C@H](C)CO)C[C@H]2C)cc1	n	x	x	x	x	x
COc1ccc(S(=O)(=O)Nc2cccc3c2O[C@H](CN(C)S(=O)(=O)c2ccc(C)cc2)[C@@H](C)CN([C@@H](C)CO)C3=O)cc1	n	x	x	x	x	x
COC(=O)[C@H]1[C@H](CO)[C@H]2Cn3c(ccc(-c4ccccc4F)c3=O)[C@H]2N1CC1CCOCC1	n	x	x	x	x	x
Cc1cc(C(=O)N/N=C/c2cc([N+](=O)[O-])ccc2O)c2ccccc2n1	x	n	n	n	n	x
O=S(=O)(c1ccc(N2CCCC2)cc1)C(F)(F)F	x	n	42	n	91	68
COc1ccc2nc3cc(Cl)ccc3c(Nc3cc(C(C)C)c(O)cc3C)c2c1	n	n	n	n	84	109
Cc1ccc(NC(=O)COc2cccc(/C=C3\SC(=S)N(CCC(=O)O)C3=O)c2)cc1Cl	n	n	n	n	50.9	26.0
COCC(=O)Nc1ccc2c(c1)OC[C@H](C)N(C(=O)c1ccccc1)C[C@H](C)[C@H](OC)CN(C)C2=O	n	x	x	x	x	x
CCN1C(=O)[C@H]2[C@@H](c3ccc(-c4ccc(F)cc4)c(OC)c3)N[C@@](Cc3ccccc3)(C(=O)OC)[C@H]2C1=O	n	n	n	n	n	x
COc1ccc([N+](=O)[O-])cc1NC(=S)NC(NC(C)=O)C(Cl)(Cl)Cl (stereo not given)	n	n	n	n	n	x
COc1cc(C(=O)NCCOc2cc(C)ccc2C(C)C)cc(OC)c1OC	n	n	n	n	57	64
C[C@H](O)C#Cc1ccc2c(c1)O[C@H](CN(C)C(=O)c1ccccc1)[C@H](C)CN([C@H](C)CO)S2(=O)=O	n	x	x	x	x	x
CC(C)(C)NS(=O)(=O)c1cc(C(=O)Nc2sccc2C#N)ccc1Cl	x	n	n	n	75.2	57.0
COC(=O)CS(=O)(=O)c1nnc([C@H](Cc2ccccc2)NC(=O)OC(C)(C)C)o1	x	n	n	n	98	n
